Structures are written as SMILES. “And” between values parts separate entries of the source, which are not always exact repeats. Equal values may be shown once. Compounds without any hit were thinned out: in the full panel of roughly 83,000, 20% have a hit.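 96-well plates, one dose, 48 hours. Percent growth reported; active if below 10.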 The source made the active and inactive calls.

Consider 40 compounds from PubChem BioAssay (NCI).

This test concerns HL-60(TB) leukemia. The test is described as follows: NCI-60 one-dose screen, 48 h (100 = growth as untreated, 0 = no growth, -100 = all killed). The following applies: 10 µM unless noted.
For `COc1cc(/C=C/C(=O)c2ccc(O)c(CN3CCN(c4cc5c(cc4F)c(=O)c(C(=O)O)cn5C4CC4)CC3)c2)cc(OC)c1OC`, the growth was 7.35% (active).

With `O=S(=O)(Nc1ccccc1)C1CCCCC1`, the growth is 97.2% (inactive) and 106% (inactive).

Regarding `O=C1C=CC2(NN=C(c3ccccc3)N2c2ccccc2)c2cccc(O)c21` (stereo not given), the growth is 29.8% (inactive).

As for `COc1cc(C(=O)n2nc(-c3cc(OC)c(OC)c(OC)c3)nc2N)cc(OC)c1OC`, the growth is 67.7% (inactive).

For `CC1CCC(C(=O)O)N1` (stereo not given), the growth was 79.7% (inactive).

For `N#Cc1c(-c2ccccc2)cc(-c2ccccc2)n(CCC(=O)O)c1=O`, the growth was 13.8% (inactive).

Turning to `O=C(CSc1nc2sc3c(c2c(=O)n1-c1ccccc1)CCCCC3)N/N=C/c1ccc(F)cc1`, the growth is 110% (inactive).

As to `COc1ccc2c(c1)CC[C@H](O)/C2=C/c1cc(OC)c(OC)c(OC)c1`, the growth was -20.2% (active).

For the compound `COc1cc2nc(-c3ccc(C(F)(F)F)cc3)cc(OCCCN3CCC(O)CC3)c2cc1OC`, the growth is 27.3% (inactive).

Turning to `NC(=S)N/N=C1\CCCC(C(F)(F)F)C1` (stereo not given), the growth is 89% (inactive).

On to `CCOC(=O)c1nn(C2CCCCO2)c2ccc(NC(=O)CN3CCOCC3)cc12` (stereo not given), for which the growth is 97% (inactive).

Regarding `Cc1nc(/N=C(\N)NC(=O)Nc2cccc([N+](=O)[O-])c2)sc1C`, the growth is 39.5% (inactive).

For `C=CCn1c(SCC(=O)NCc2cc(C)c(O)c(C)c2)nc2ccc(Cl)cc2c1=O`, the growth is 94.4% (inactive).

For the compound `CCOC(=O)C1=C(N)Oc2cc(OC)ccc2C1c1ccc(F)c(F)c1` (stereo not given), the growth is -9% (active).

`N#Cc1c(-c2ccccc2)cc(-c2ccccc2)n(CCCCCC(=O)Nc2ccccc2N)c1=O`: the growth is 2.68% (active).

For `Cc1ccc2c(c1)sc(-c1ccc(N(C)C)cc1)[n+]2C`, the growth was -45.4% (active).

Regarding `COc1cc(CC#N)c([N+](=O)[O-])cc1OC`, the growth is 92.6% (inactive).

Take `O=C(N/N=C/c1ccccc1O)C(O)(c1ccccc1)c1ccccc1`: the growth is 35% (inactive).

Take `COc1ccc(/C=C/C(=O)c2cccc(OCCCCOc3cccc(C(=O)/C=C/c4ccc(OC)c(OC)c4)c3)c2)cc1OC`: the growth was 68.6% (inactive).

Regarding `Nc1ccn(-c2ccc(Br)cc2)c(=O)n1`, the growth is 125% (inactive).

For `O=C(N/N=C/c1ccccc1)C(Oc1ccccc1)c1ccccc1` (stereo not given), the growth is 109% (inactive).

For the compound `O=C(CC(SCc1ccccc1)c1ccccc1)c1ccccc1` (stereo not given), the growth was 66.7% (inactive).

For `O=C(NCc1cccnc1)c1ccc([N+](=O)[O-])o1`, the growth was 9.68% (active).

Consider `COc1ccc2c(c1)[n+]([O-])c(C(=O)/C=C/C=C(\Cl)c1cc(OC)c(OC)c(OC)c1)c(C)[n+]2[O-]`, for which the growth was 107% (inactive).

As to `Cc1nc(N2CCOCC2)sc1S(N)(=O)=O`, the growth was 97.4% (inactive).

As to `Nc1nc(N)c2nc(CNc3ccc(C(=O)NC(CCC(=O)O)C(=O)O)cc3)cnc2n1` (stereo not given), the growth is 35.3% (inactive) and 49.9% (inactive).

For `Cn1c([N+](=O)[O-])cnc1/C=C1\Oc2ccc(Cl)cc2C1=O`, the growth was -2.57% (active).

On to `Cc1cccc(Cl)c1NC(=O)c1ccc2nc(NC(=O)NCCN(C)C)sc2c1`, for which the growth was 115% (inactive).

`COc1cc(C(=O)/C=C/c2c(C)n([O-])c3ccc(C(F)(F)F)cc3[n+]2=O)cc(OC)c1OC`: the growth was 69% (inactive).

Regarding `Clc1ccc(NC(Nc2ccc(Cl)cc2)C(Cl)(Cl)Cl)cc1`, the growth was 93.3% (inactive) and 83.6% (inactive).

Turning to `N#Cc1nc(-c2ccccc2)oc1S(=O)(=O)N1CCOCC1`, the growth was 5.5% (active).

As to `COc1cc(/C=C/C(C)=O)ccc1O`, the growth was 81% (inactive) and 77.8% (inactive).

`c1ccc(N2N=C(c3cccc(Nc4ccncc4)c3)CC2c2ccc3c(c2)OCO3)cc1` (stereo not given): the growth was -21.1% (active).

Turning to `COc1ccccc1NC(=O)N/C(N)=N/c1nc2ccccc2s1`, the growth was -27.1% (active).

`CCc1c(CC(=O)O)c2cc(C)ccc2n1Cc1ccc(Cl)cc1`: the growth is 89.3% (inactive) and 161% (inactive).

Regarding `Cn1cc(-c2ccc3nc(-c4ccc(CC(=O)ONc5cc(C(C)(C)C)on5)cc4)cnc3c2)cn1`, the growth is 29% (inactive).

For the compound `COc1ccc(/C=C/c2nc(-c3n[nH]c(=O)n3-c3ccccc3)c3ccccc3n2)cc1`, the growth is 97.1% (inactive).

`COc1ccc(/C=N\NC(=O)CN2CCN(c3cc4c(cc3F)c(=O)c(C(=O)N/N=C/c3ccc(OC)c(OC)c3)cn4C3CC3)CC2)cc1OC`: the growth is 1.29% (active).

For `COC1C[C@H](O[C@@H]2C[C@H](O[C@@H]3C[C@H](O[C@@H]4C(=O)c5c(cc6cc(O[C@H]7C[C@@H](O[C@H]8C[C@@H](O)[C@H](O)C(C)O8)[C@H](O)C(C)O7)c(C)c(O)c6c5O)C[C@H]4C(OC)C(=O)[C@@H](O)[C@@H](C)O)OC(C)[C@H]3O)OC(C)[C@@H]2O)OC(C)[C@@H]1O` (stereo not given in full), the growth is -0.253% (active).

Take `CNC(=O)c1cc(Oc2ccc(CC(=O)Nc3cc(C(C)(C)C)cn3C)cc2)ccn1`: the growth is 77.5% (inactive).
